Some test systems named below: NCI-H23 lung; NCI-H226 lung; NCI-H322M lung; HOP-62 NSCLC; NCI-H460 lung; NCI-H522 lung; 786-0 renal; COLO 205 colon; K-562 leukemia; MALME-3M melanoma; MDA-MB-231 breast; SF-268 CNS; SF-295 CNS; SF-539 CNS; UACC-257 melanoma; M14 melanoma; HCT-15 colon; DU-145 prostate; RXF 393 renal; A549/ATCC NSCLC.
Common to all, as to test: NCI-60 one-dose screen, 48 h (100 = growth as untreated, 0 = no growth, -100 = all killed)
Common to all, as to conditions: 10 µM unless noted

Among the data in PubChem BioAssay (NCI) are growth values, retold here.

The panel holds about 83,000 compounds, 20% with a hit somewhere; the sample as a whole holds those more often.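 Results are percent growth after 48 hours of single-concentration exposure. 100 means growth as in untreated cells, lower positive values show inhibition; negative values down to -100 show cell death.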 Unmarked numbers belong to inactive results. The source made the active and inactive calls. Rule for the calls: active = growth percent below 10; inactive = the rest.

For the compound `CN(C)CCCN1c2nc3ccccc3cc2Sc2cc3ccccc3nc21`, the growth is -34.2% (active) with NCI-H23 lung; 40.1% with NCI-H226 lung; 18% in the assay on NCI-H322M lung; 32% in the assay on HOP-62 NSCLC; -89.1% (active) in the assay with NCI-H460 lung; -67.7% (active) in the assay on NCI-H522 lung. Moreover, the growth was -86.3% (active) with 786-0 renal; -89.2% (active) in the assay with COLO 205 colon; 4.31% (active) with K-562 leukemia; -75.9% (active) in the assay on MALME-3M melanoma; -82.8% (active) in the assay on MDA-MB-231 breast; 27.2% in the assay on SF-268 CNS. Also, the growth in the assay with SF-295 CNS is -74.7% (active); in the assay on SF-539 CNS, -94.6% (active); in the assay with UACC-257 melanoma, -69.5% (active); in the assay on M14 melanoma, -70.6% (active); with HCT-15 colon, 2.14% (active).
Regarding `CCN(CC)CCOc1ccc(C2=C(c3ccccc3)CCc3cc(OC)ccc32)cc1`, the growth is -11.6% (active) with NCI-H23 lung; 58.6% in the assay on NCI-H226 lung; 17.6% in the assay with NCI-H322M lung; -74.9% (active) in the assay with HOP-62 NSCLC; -55.9% (active) in the assay on NCI-H460 lung; -25.3% (active) with NCI-H522 lung. Moreover, the growth with 786-0 renal was -82.3% (active); in the assay with COLO 205 colon, -69.6% (active); in the assay on DU-145 prostate it was 41.3%; in the assay with K-562 leukemia it was -31% (active); in the assay on MALME-3M melanoma, -91.4% (active); in the assay with MDA-MB-231 breast, -2.94% (active). The growth was 33.1% in the assay with SF-268 CNS; -72.7% (active) in the assay on SF-295 CNS; -17.4% (active) with SF-539 CNS; -63.6% (active) in the assay on M14 melanoma; 6.79% (active) in the assay with HCT-15 colon.
Consider `Nc1nc2ncc(CCNc3ccc(C(=O)NC(CCC(=O)O)C(=O)O)cc3)nc2c(=O)[nH]1` (stereo not drawn), for which the growth was 43.3% in the assay with NCI-H23 lung; 102% in the assay with NCI-H226 lung; 122% in the assay on NCI-H322M lung; 90.6% with HOP-62 NSCLC; 108% in the assay with NCI-H460 lung; 28% in the assay on NCI-H522 lung. For the same compound, the growth in the assay with 786-0 renal is 93.1%; with COLO 205 colon, 118%; with DU-145 prostate, 109%; with K-562 leukemia it was 127%; in the assay with MALME-3M melanoma, 118%; in the assay on MDA-MB-231 breast, 115%. In addition, the growth in the assay on SF-268 CNS is 110%; in the assay with SF-295 CNS, 113%; in the assay with SF-539 CNS it was 94.3%; in the assay with UACC-257 melanoma it was 75.2%; in the assay with M14 melanoma, 114%; in the assay on HCT-15 colon it was 98.2%.
Regarding `CCCCOc1ccc(C(C)(C)c2ccc(OCCCC)cc2)cc1`, the growth was 103% in the assay with NCI-H23 lung; 104% in the assay with NCI-H226 lung; 99.1% in the assay on NCI-H322M lung; 102% in the assay on HOP-62 NSCLC; 113% in the assay on NCI-H460 lung; 92.3% in the assay on NCI-H522 lung. Also, the growth is 91% in the assay on 786-0 renal; 121% in the assay with COLO 205 colon; 107% with DU-145 prostate; 98.7% with MALME-3M melanoma; 111% with MDA-MB-231 breast; 125% in the assay with RXF 393 renal. Besides, the growth with SF-268 CNS is 115%; with SF-539 CNS it was 92.1%; with M14 melanoma it was 104%; in the assay with HCT-15 colon, 107%.
`O=C(Cc1ccccn1)C(F)(F)C(F)(F)C(F)(F)F`: the growth with NCI-H23 lung is 104%; with NCI-H226 lung, 102%; in the assay with NCI-H322M lung, 116%; with HOP-62 NSCLC it was 97.5%; in the assay with NCI-H460 lung it was 111%; in the assay on NCI-H522 lung, 111%. The growth was 104% in the assay on 786-0 renal; 127% in the assay with COLO 205 colon; 112% in the assay on DU-145 prostate; 110% in the assay with MALME-3M melanoma; 102% with MDA-MB-231 breast; 125% in the assay with RXF 393 renal. In addition, the growth in the assay with SF-268 CNS is 125%; in the assay with SF-539 CNS, 104%; with M14 melanoma, 110%; with HCT-15 colon it was 109%.
Take `C[N+]1(CCc2ccccc2)CCC(CCC2CC[N+](C)(CCc3ccccc3)CC2)CC1` (stereo not drawn): the growth is 87.4% in the assay with NCI-H23 lung; 92.1% in the assay on NCI-H226 lung; 120% in the assay on NCI-H322M lung; 66.9% in the assay with HOP-62 NSCLC; 103% with NCI-H460 lung; 98.8% with NCI-H522 lung. The growth is 110% with 786-0 renal; 104% with COLO 205 colon; 117% with DU-145 prostate; 129% in the assay with K-562 leukemia; 118% in the assay with MALME-3M melanoma; 101% in the assay with MDA-MB-231 breast. Besides, the growth in the assay with RXF 393 renal was 105%; in the assay with SF-268 CNS it was 102%; in the assay on SF-295 CNS, 97.1%; in the assay on SF-539 CNS it was 106%; in the assay with UACC-257 melanoma it was 110%; in the assay on M14 melanoma, 103%. For the same compound, the growth in the assay on HCT-15 colon was 104%.
On to `COc1cccc(CCC2C(=O)CCCC2=O)c1`, for which the growth with NCI-H23 lung is 103%; in the assay with NCI-H226 lung, 111%; in the assay on NCI-H322M lung it was 102%; with HOP-62 NSCLC, 106%; with NCI-H460 lung, 117%; with A549/ATCC NSCLC it was 108%. Besides, the growth with 786-0 renal was 108%; in the assay on COLO 205 colon it was 99.5%; with DU-145 prostate it was 105%; in the assay on K-562 leukemia, 109%; with MALME-3M melanoma, 115%; with MDA-MB-231 breast, 114%. Further, the growth was 134% in the assay with RXF 393 renal; 98.1% in the assay on SF-268 CNS; 118% in the assay with SF-295 CNS; 98.8% in the assay with SF-539 CNS; 108% in the assay on UACC-257 melanoma; 113% in the assay with M14 melanoma. Moreover, the growth in the assay with HCT-15 colon was 108%.
Regarding `CCS(=O)(=O)OCCCl`, the growth is 22.4% in the assay on NCI-H23 lung; 98.4% in the assay on NCI-H226 lung; 103% in the assay on NCI-H322M lung; 108% in the assay with HOP-62 NSCLC; 107% in the assay on NCI-H460 lung; 14.3% in the assay with NCI-H522 lung. The growth with 786-0 renal is 96.5%; in the assay with COLO 205 colon, 102%; with DU-145 prostate, 116%; with K-562 leukemia it was 122%; with MALME-3M melanoma it was 113%; in the assay on MDA-MB-231 breast, 118%. Moreover, the growth in the assay with SF-268 CNS was 107%; in the assay with SF-295 CNS it was 97.2%; in the assay on SF-539 CNS, 94.9%; in the assay with UACC-257 melanoma, 72.1%; in the assay with M14 melanoma it was 116%; in the assay with HCT-15 colon it was 92.9%.
As to `Cc1cccc(Cl)c1NC(=O)c1ccc2nc(NC(=O)NC3CC(C)(C)NC(C)(C)C3)sc2c1`, the growth was 91% with NCI-H23 lung; 103% with NCI-H226 lung; 81.8% with NCI-H322M lung; 68.3% in the assay on HOP-62 NSCLC; 101% in the assay on NCI-H460 lung; 88.6% in the assay on NCI-H522 lung. For the same compound, the growth with 786-0 renal was 84.6%; in the assay with COLO 205 colon it was 15.3%; with DU-145 prostate, 103%; in the assay on K-562 leukemia it was 9.24% (active); in the assay with MALME-3M melanoma it was 82.2%; with MDA-MB-231 breast, 54%. In addition, the growth with RXF 393 renal was 35.8%; with SF-268 CNS, 70.4%; with SF-295 CNS, 79.7%; with SF-539 CNS, 41.8%; in the assay on M14 melanoma, 93.6%; with HCT-15 colon, 103%.
